ELG1 DNA repair: inhibitors of ELG1-dependent DNA repair in HEK293T cells. HEK293T ELG1-luciferase reporter, luminescence, 16 h; DNA damage induced by 5-fluorouridine. Potency, µM (titrated, usually from 46.1 µM), inactives show top-dose activity change, negative = inhibition, hits mostly inhibitors. 2.3% of 330,000 active; further: on the % scale 0 is the no-effect control and ±100 the full control effect; nearly all actives have a fitted effect of over 55% in size
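5-Fluorouridine DNA damage + compound/DMSO, 2,000 cells/well, 16 h, 37 °C/5% CO2. ONE-Glo, 30 min RT, luminescence. Readout = decrease in reporter signal.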
NPC1 prom act: activators of NPC1 promoter; Huh7 NPC1 promoter luciferase reporter, 24 h; AID 485313; Potency, µM (highest dose often 9.22 µM), inactives show top-dose activation, actives largely listed as activators; 2.4% of 320,000 active; further: % of control where 0% means no effect; nearly all actives have a fitted effect of over 60% in size
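In 1536-well qHTS, Huh7 cells harboring an NPC1 promoter–luciferase construct received compound for 24 h; activation was quantified by luminescence following luciferase reagent addition.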
FLuc counter: firefly luciferase modulation, counter-screen for miR-21 project; purified FLuc, Km substrates, luminescence inhibition; 6.9% of 360,000 active; Potency, µM (doses to about 57.5 µM), without a hit: top-dose activity change, negative = inhibition, hits mostly inhibitors;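 further: plate controls were vehicle for no effect and reference inhibitor for full effect; nearly all actives have a fitted effect of over 55% in size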
Target sequence (P08659 whole entry, looked up): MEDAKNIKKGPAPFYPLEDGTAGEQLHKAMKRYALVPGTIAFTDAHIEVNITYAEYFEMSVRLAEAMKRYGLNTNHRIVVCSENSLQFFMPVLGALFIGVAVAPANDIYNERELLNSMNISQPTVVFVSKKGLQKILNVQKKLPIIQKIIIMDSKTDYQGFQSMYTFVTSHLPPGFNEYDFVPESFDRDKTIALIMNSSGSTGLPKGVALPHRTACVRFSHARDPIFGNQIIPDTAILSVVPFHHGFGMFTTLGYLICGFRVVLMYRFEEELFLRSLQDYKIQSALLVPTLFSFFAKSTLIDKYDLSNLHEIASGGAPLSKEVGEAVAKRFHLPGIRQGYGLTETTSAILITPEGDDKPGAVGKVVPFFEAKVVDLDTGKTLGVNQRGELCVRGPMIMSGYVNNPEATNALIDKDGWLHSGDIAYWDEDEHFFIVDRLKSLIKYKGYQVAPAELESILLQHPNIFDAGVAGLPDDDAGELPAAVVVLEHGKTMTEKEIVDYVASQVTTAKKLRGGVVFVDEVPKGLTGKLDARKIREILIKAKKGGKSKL
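Biochemical qHTS of compounds, final roughly 60 µM downward over six points, against 10 nM purified firefly luciferase using Km concentrations of substrates (10 uM D-luciferin, 10 uM ATP) in Tris acetate pH 7.5 buffer; luminescence output.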
Rab9 promoter act: activates the Rab9 promoter; Huh7 Rab9 promoter-luciferase reporter, luminescence, 24 h; Potency, µM (top dose mostly 9.22 µM), for inactives: at the top dose activation, negative = inhibition, most hits filed as activators; AID 485297; 2.8% of 320,000 active; further: % of control where 0% means no effect; nearly all actives have a fitted effect of over 60% in size
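Using Huh7 cells stably transfected with Rab9 promoter–luciferase, compounds were incubated 24 h at 37 °C, 5% CO2; luciferase luminescence was read 10 min after reagent addition.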
ELG1 genotox: induces genotoxicity in HEK293T cells with luciferase-tagged ELG1 | HEK293T ELG1-luciferase reporter, luminescence, 16 h | Potency, µM (highest dose often 46 µM), for inactives: at the highest dose activity change, positive = activation, hits mostly activators | 1.3% of 330,000 active | AID 504466; further: % of control where 0% means no effect; nearly all actives have a fitted effect of over 60% in size
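Luminescence read-out: rising ELG1-luciferase signal, reflecting elevated ELG1 protein under genetic stress, flags genotoxic compounds. Cells were treated for 16 hr at 37 °C before ONE-Glo detection.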
SMN2 splice up: enhancers of SMN2 splice variant expression | 2.8% of 210,000 active | Potency, µM (series often up to 46.1 µM), inactives show at the top dose activity change, positive = activation, most hits filed as activators | HEK293 SMN2-luciferase splicing reporter, luminescence, 30-36 h; further: % of control where 0% means no effect; nearly all actives have a fitted effect of over 55% in size
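HEK293 cells carry an SMN2 […]–luciferase reporter in which exon 7 inclusion puts luciferase in frame. Cells were plated 10-12 h before compound addition, then incubated 30-36 h at 37C. ONE-Glo luminescence was read; sodium butyrate at 4.5 mM final served as control.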
* = called active by the depositor; ? = inconclusive; / = not tested or not shown; [ ] = remark or other dose. Compounds with a hit are over-represented: about 9.2% of the library has one in this group of screens. The call rests on the fitted dose curve; in most records, active means well fitted curve in the direction sought with a large enough effect; inconclusive means small, poorly fitted or top-dose-only effect, or another doubt; inactive means no such curve, though single readings can be large; an effect the other way counts as inactive or inconclusive. Potency means the concentration at half of the fitted maximal effect.

SMILES	ELG1 DNA repair	NPC1 prom act	FLuc counter	Rab9 promoter act	ELG1 genotox	SMN2 splice up
O=C(Nc1nc(-c2ccc3c(c2)OCCO3)cs1)C1CCCC1	?	?	7.6µM*	2.2µM*	?	11µM*
NC(=O)Cn1c(=O)n(-c2ccc(F)c(Cl)c2)c(=O)c2sc3ccccc3c21	/	/	1%	/	/	-3%
O=C(CCn1c(=O)c2ccccc2n(Cc2ccc(F)cc2Cl)c1=O)NCc1ccc2c(c1)OCO2	/	/	0%	/	/	2%
CC(=O)Nc1cccc(NC(=O)c2cccc(OCc3ccccc3)c2)c1	?	8%	27µM*	1%	-3%	/
CCN(c1ncnc2c1cnn2-c1cc(Cl)ccc1C)C1CCCCC1	/	/	-2%	/	/	/
Cc1ccc(OCC(=O)NNC(=O)C2CC(=O)N(c3ccc4c(c3)OCCO4)C2)cc1 (stereo not drawn)	5%	-1%	1%	3%	2%	/
O=C(CCc1nc2ccccc2c(=O)[nH]1)Nc1nnc(SCc2ccc(Cl)cc2)s1	0%	-3%	1%	-4%	6%	/
CCc1ccc(Cn2c(CNS(=O)(=O)c3ccc(Cl)s3)nc3cccnc32)cc1	/	/	-19%	/	/	/
Cc1ccccc1Nc1nc(CSc2nnc(-c3ccoc3C)n2C)cs1	10%	19%	17µM*	3%	7%	14%
Cc1cc2nc(-c3ccccn3)c(-c3ccccn3)nc2cc1C	?	?	4.8µM*	14%	?	/
O=C(COC(=O)CNC(=O)C1CCCCC1)Nc1ccc2ccccc2c1	?	2%	-10%	20%	13%	7%
Cc1ccc(-c2noc(C3CCN(S(=O)(=O)c4ccc5c(c4)OCCO5)CC3)n2)o1	23µM*	-4%	3%	-2%	-8%	-53%
CCOc1ccc(Sc2cc(C(=O)NC(C)CC)c3ccccc3n2)cc1 (stereo not drawn)	/	/	-3%	/	/	/
O=C(Nc1ccccn1)c1ccc(S(=O)(=O)N2CCCCCC2)cc1	?	?	17µM*	?	9.2µM*	/
COC(=O)c1ccc(COC(=O)c2ccccc2OC)cc1	?	12%	19µM*	25%	1%	10%
CSc1ccc(C2N=C(c3ccccc3)NO2)cc1 (stereo not drawn)	?	1.3µM*	8.5µM*	1.8µM*	?	/
CC(/C=N/NC(=O)c1nn(C)c(C)c1Br)=C\c1ccccc1	?	?	1.9µM*	3.5µM*	?	/
Cc1ccc(C(=O)N2CCCC(CCC(=O)N3CCN(c4ccccn4)CC3)C2)cc1C (stereo not drawn)	12µM*	0%	-8%	-5%	-8%	/
CCOc1ccc2oc(C(=O)NC3CC(C)(C)NC(C)(C)C3)c(C)c2c1	?	0%	-3%	-3%	6%	-4%
COc1ccc(C(=O)Nc2nc(C)c(C(=O)N(C)C)s2)cc1OC	?	17%	13µM*	22%	?	?
Cc1cc(NC(=O)CSc2ncnc3c2cnn3-c2ccccc2)no1	?	-6%	-4%	-3%	-11%	-16%
CSC1=NNC(c2ccc(C(C)(C)C)cc2)=NN1	?	?	12µM*	?	19%	/
Cc1ccc2nc(-c3ccccc3)cc(C(=O)NCCCn3ccnc3)c2c1	-3%	1%	21µM*	0%	-2%	/
O=C1C(C2=NC(C(=O)O)C3C(=O)N(c4ccc(Cl)cc4)C(=O)C23)=C(O)c2ccccc21 (stereo not drawn)	9%	-4%	6.7µM*	10%	3%	-3%
O=C(CSc1nc2c(oc3ccccc32)c(=O)n1-c1ccccc1)Nc1ccccc1F	/	/	-9%	/	/	13%
SMILES	ELG1 DNA repair	NPC1 prom act	FLuc counter	Rab9 promoter act	ELG1 genotox	SMN2 splice up
O=C(Nc1ccc(Br)cc1)NC1CCCCCCC1	?	2.2µM*	6.7µM*	4µM*	?	/
O=C(NC(=S)Nc1cc([N+](=O)[O-])ccc1O)c1ccc2c(c1)OCO2	?	0.32µM*	1.5µM*	0.32µM*	1µM*	/
Cn1nnnc1SCc1ccc(C(=O)Nc2ccc(Br)cc2)cc1	?	?	6µM*	?	?	-2%
Cc1c(C(=O)OCc2nnc(-c3ccccc3)o2)oc2ccccc12	-6%	/	/	/	0%	/
Cc1ccc2cccc(OC(=O)/C=C\c3ccccc3)c2n1	1%	-2%	6%	-3%	-1%	/
CCOc1ccccc1NC(=O)CSc1nc2ccccc2nc1Cc1ccc(C)cc1	/	/	-10%	/	/	/
CCOc1ccccc1Nc1ncnc2ccc(Br)cc12	0%	6%	-1%	6%	-6%	/
C/C(=N\NC(=O)c1ccoc1C)c1ccccc1	?	2.5µM*	11µM*	2µM*	?	/
Cn1cccc1/C=C1\SC(=Nc2ccccc2)NC1=O	?	-18%	9.5µM*	22%	23µM*	/
Cc1nn2c(N)c(-c3ccccc3)cnc2c1-c1ccc(Cl)cc1	?	2.5µM*	5.4µM*	3.5µM*	?	/
O=C(CCn1cnc2onc(-c3ccc(F)cc3)c2c1=O)N1CCN(c2cccc(Cl)c2)CC1	/	/	-2%	/	/	/
NC(=O)c1cccc(-c2noc(-c3ccccc3F)n2)c1	?	0.89µM*	2.7µM*	0.79µM*	?	/
COc1ccc(NC(=O)C(=S)NC2CCCCC2)cc1	?	1.6µM*	5.4µM*	2.8µM*	8.2µM*	13µM*
CCc1ccc(-c2nc(CSCC(=O)N3CCN(c4ccccn4)CC3)c(C)o2)cc1	?	-10%	?	-26%	-11%	/
CCOC(=O)C1=C(COC(=O)/C=C/c2cccc(F)c2)NC(=O)NC1C (stereo not drawn)	-7%	/	/	/	4%	/
CCCC(=O)Nc1nnc(CCc2ccccc2)s1	22%	4%	-5%	5%	-3%	/
CCNC(=O)CCC(N)C(=O)O (stereo not drawn)	/	/	/	/	/	1%
COc1ccc(OC)c(CCNC(=O)Cn2nc(C)c3c(C)n(-c4ccccc4)nc3c2=O)c1	7.3µM*	-3%	2%	-6%	-6%	/
Cc1cccc(-c2cc(NC(=O)C(C)(C)C)n(-c3ccccc3)n2)c1	/	/	21µM*	/	/	/
CC(/C=N\NC(=O)Cn1cncn1)=C/c1ccc(C(C)C)cc1	?	13%	?	16%	11%	/

Screens as filed in PubChem.
